Compounds without any hit were thinned out: in the full panel of roughly 83,000, 20% have a hit.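 Compound tested at a single concentration for 48 hours in 96-well plates; a percent growth value below 10 was scored as active.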 Active and inactive are the calls of the source.

One assay deals with RXF 393 renal. Description: NCI-60 one-dose screen, 48 h (100 = growth as untreated, 0 = no growth, -100 = all killed). As to conditions: 10 µM unless noted.
With `CN1CCN(CCCCCN=c2cc3c(=O)n(CCCCCN4CCN(C)CC4)c(=O)c4c(NCCCCCN5CCN(C)CC5)cc5c(O)n(CCCCCN6CCN(C)CC6)c(=O)c2c5c4-3)CC1`, the growth is 64.4% (inactive).
With `CCCCCCCCCCCCC1CCCC(C)C1` (configuration not stated), the growth is 109% (inactive).
On the same count and under the same terms, under `CC(=O)Nc1cc2c3c(cccc3c1)-c1ccccc1-2` stands 92.4% (inactive).
Same read-out and setting: to `Nc1ccc2c(c1)C(=O)c1cc(Cl)c(Cl)cc1-2` belongs 104% (inactive).
Take `Cc1ccc(OCC(=O)Nc2ccc(Oc3ccccc3)cc2)c([N+](=O)[O-])n1`: the growth was 66.1% (inactive).
Still for that read-out and setting: under `Cc1nn(-c2ccccc2)cc1/C=C1\SC(N2CCCCC2)=NC1=O` stands 86% (inactive); under `COc1ccc(C2=NN(C(N)=S)C(c3ccc4c(c3)OCO4)C2)cc1` (configuration not stated), 48.5% (inactive).
On the same count and under the same terms, under `COc1ccc(-c2c3c(N)nc(-c4ccncc4)nc3nc3c2c(C)nn3-c2ccccc2)cc1` stands 69.4% (inactive); under `CCOC(=O)CCC(=O)O[C@H]1[C@H](O[C@@H]2[C@@H](C)[C@H](O[C@H]3C[C@@](C)(OC)[C@@H](O)[C@H](C)O3)[C@@H](C)C(=O)O[C@H](CC)[C@@](C)(O)[C@H](O)[C@@H](C)C(=O)[C@H](C)C[C@@]2(C)O)O[C@H](C)C[C@@H]1N(C)C`, 110% (inactive).
Same read-out and setting: to `c1ccc(-c2oc(-c3ccccc3)c3ccccc23)cc1` belongs 116% (inactive).
Consider `O=[N+]([O-])c1cc([N+](=O)[O-])c(N2CCCC2)cc1NN=C(c1ccc(O)cc1)c1ccc(O)cc1`, for which the growth was -22.2% (active).
For the compound `O=C1Nc2ccc(C(=O)O)c(O)c2C1=O`, the growth is 116% (inactive).
On to `CCCCCCCCN(CCO)CCCCCCCC`, for which the growth was 93.2% (inactive).
Same read-out and setting: under `O=c1c2c(=NCCCN3CCCC3)cc3c(=O)n(CCCN4CCCC4)c(=O)c4c(NCCCN5CCCC5)cc(c(O)n1CCCN1CCCC1)c2c4-3` stands -67.6% (active).
With `O=C(N/N=C/c1cccc([N+](=O)[O-])c1)c1ccc(Br)o1`, the growth was 104% (inactive).
On the same count and under the same terms, under `Nc1ccc2c(c1)Cc1cc(Cl)c(Cl)cc1-2` stands 50.7% (inactive).
`Nc1ncnc2c1CN(Cc1ccccc1)CC2`: the growth was 122% (inactive).
On the same count and under the same terms, to `CC[C@@H](C)/C=C(C)/C=C/C(O)=C1\C(=O)N[C@@H](Cc2ccc(OC(=O)[C@@](OC)(c3ccccc3)C(F)(F)F)cc2)C1=O` belongs 109% (inactive).

In the next assay the test system is SF-268 CNS. The description is as above. The settings on record: 10 µM unless noted.
On to `C(=C1c2ccccc2-c2ccccc21)c1ccncc1`, for which the growth is 54.8% (inactive).
Still for that read-out and setting: under `O=Nc1c2cccnc2n2nnc3ccc(Cl)cc3c12` stands 48.7% (inactive); under `COc1ccc(/C=C2/SC(=Nc3c(C)nn(-c4ccccc4)c3N)NC2=O)cc1`, 58.8% (inactive).
Same read-out and setting: to `Cc1ccc(-c2c3c(N)c4c(nc3nc3c2c(C)nn3-c2ccccc2)CCC4)cc1` belongs 108% (inactive).
As to `Cc1cc(-c2ccccc2)cc(C)n1`, the growth is 111% (inactive).
Still for that read-out and setting: under `CCSCC1CC(O)(c2ccccc2)C(c2ccccc2)C(c2ccc(Cl)cc2)O1` (configuration not stated) stands 17.3% (inactive).
The same measure, in the same setting: to `COc1ccc(/C=C/C(=O)c2cccc(NS(C)(=O)=O)c2)cc1` belongs 82% (inactive); to `Cc1[nH]cnc1/C=C1\SC(N2CCCCC2)=NC1=O`, 114% (inactive).
Still for that read-out and setting: to `C[N+]1(C)C2CC[C@@H]1CC(OC(=O)C(O)c1ccccc1)C2` (some centres not stated) belongs 114% (inactive); to `CN(C)CCCN=c1cc2c(=O)n(CCCN(C)C)c(=O)c3c(NCCCN(C)C)cc4c(O)n(CCCN(C)C)c(=O)c1c4c3-2`, 1.31% (active).
Regarding `C[C@]12CC[C@H](O)CC1=CC[C@@H]1[C@@H]2CC[C@]2(C)C(c3cccnc3)=CC[C@@H]12`, the growth was 79.5% (inactive).
Same read-out and setting: under `CCOC(=O)Nc1ccc2c3c(cccc13)-c1ccccc1-2` stands 52.3% (inactive); under `CSc1nc2nc3c(nc2c(=O)n1C)C(=O)c1ccccc1C3=O`, -17.9% (active); under `O=C1/C(=C\c2coc3ccccc3c2=O)c2ccccc2N1c1c(Cl)cccc1Cl`, 32% (inactive).
On the same count and under the same terms, under `O=C(Oc1cccc2ccccc12)c1ccccc1C(=O)c1ccccc1` stands 79% (inactive).
On the same count and under the same terms, to `O=C1N=C(N2CCOCC2)S/C1=C\c1cn(-c2ccccc2)nc1-c1ccccc1` belongs 74.8% (inactive).
Regarding `Cn1c(N2N=C(c3ccc(Cl)cc3)CC2c2ccccc2)nc(-c2ccccc2)c(C#N)c1=O` (configuration not stated), the growth was 57.9% (inactive).
Same read-out and setting: under `O=C(O)CNC(=O)C1(N2C(=O)c3ccccc3C2=O)CCCC1` stands 116% (inactive); under `c1ccc(CN=C(NCc2ccccc2)NCc2ccccc2)cc1`, 63.8% (inactive).
Same read-out and setting: to `CN1CCN(CCCCCN=c2cc3c(=O)n(CCCCCN4CCN(C)CC4)c(=O)c4c(NCCCCCN5CCN(C)CC5)cc5c(O)n(CCCCCN6CCN(C)CC6)c(=O)c2c5c4-3)CC1` belongs -2.31% (active); to `Clc1ccc2c(c1)C(Br)c1cc(Cl)cc(Cl)c1-2` (configuration not stated), 98.3% (inactive).
On the same count and under the same terms, to `CCCCCCCCCCCCC1CCCC(C)C1` (configuration not stated) belongs 110% (inactive).
On to `CC(=O)Nc1cc2c3c(cccc3c1)-c1ccccc1-2`, for which the growth was 39% (inactive).
Still for that read-out and setting: under `Nc1ccc2c(c1)C(=O)c1cc(Cl)c(Cl)cc1-2` stands 93.4% (inactive); under `CCN(CC)c1ccc(/C=C/C(=O)c2cccc(NS(C)(=O)=O)c2)cc1`, 61.5% (inactive); under `Cc1ccc(OCC(=O)Nc2ccc(Oc3ccccc3)cc2)c([N+](=O)[O-])n1`, 86.5% (inactive).
On the same count and under the same terms, to `Cc1nn(-c2ccccc2)cc1/C=C1\SC(N2CCCCC2)=NC1=O` belongs 91.3% (inactive); to `COc1ccc(C2=NN(C(N)=S)C(c3ccc4c(c3)OCO4)C2)cc1` (configuration not stated), 21.5% (inactive).
The same measure, in the same setting: under `COc1ccc(-c2c3c(N)nc(-c4ccncc4)nc3nc3c2c(C)nn3-c2ccccc2)cc1` stands 54% (inactive).
As to `CCOC(=O)CCC(=O)O[C@H]1[C@H](O[C@@H]2[C@@H](C)[C@H](O[C@H]3C[C@@](C)(OC)[C@@H](O)[C@H](C)O3)[C@@H](C)C(=O)O[C@H](CC)[C@@](C)(O)[C@H](O)[C@@H](C)C(=O)[C@H](C)C[C@@]2(C)O)O[C@H](C)C[C@@H]1N(C)C`, the growth is 115% (inactive).
Still for that read-out and setting: under `c1ccc(-c2oc(-c3ccccc3)c3ccccc23)cc1` stands 102% (inactive); under `O=[N+]([O-])c1cc([N+](=O)[O-])c(N2CCCC2)cc1NN=C(c1ccc(O)cc1)c1ccc(O)cc1`, 77.3% (inactive).
For the compound `O=C1Nc2ccc(C(=O)O)c(O)c2C1=O`, the growth was 104% (inactive).
For the compound `CCCCCCCCN(CCO)CCCCCCCC`, the growth was 107% (inactive).
For `O=c1c2c(=NCCCN3CCCC3)cc3c(=O)n(CCCN4CCCC4)c(=O)c4c(NCCCN5CCCC5)cc(c(O)n1CCCN1CCCC1)c2c4-3`, the growth was -7.1% (active).
Still for that read-out and setting: under `O=C(N/N=C/c1cccc([N+](=O)[O-])c1)c1ccc(Br)o1` stands 104% (inactive).
Same read-out and setting: to `Nc1ccc2c(c1)Cc1cc(Cl)c(Cl)cc1-2` belongs 74% (inactive).
Turning to `Nc1ncnc2c1CN(Cc1ccccc1)CC2`, the growth is 105% (inactive).
Still for that read-out and setting: to `CC[C@@H](C)/C=C(C)/C=C/C(O)=C1\C(=O)N[C@@H](Cc2ccc(OC(=O)[C@@](OC)(c3ccccc3)C(F)(F)F)cc2)C1=O` belongs 61.9% (inactive).

The values above are taken from PubChem BioAssay (NCI).
